HCV NS3h FP = hepatitis C NS3 helicase inhibition, primary screen; NS3h Cy5-dT15 DNA binding, fluorescence polarization; inhibition, % at 100 µM; 16,000 compounds, 1.6% hits;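 active means inhibition above the average over every tested compound plus 3 SD, cut at about 40% in these data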
Cy5 interf NS3h = Cy5 fluorescence interference, HCV helicase counter-screen; fluorescence interference ratio at 100 µM; 16,000 compounds, 6% hits; Cy5-dT15 DNA with NS3h; actives lie on both sides; signal over control mean, under 1 quenches;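 active means compound fluorescence over control fluorescence at most 0.8, a quencher, or at least a set upper limit, an enhancer; inactive means ratio between 0.8 and the set upper limit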
HCV NS3h conf = confirmation of hepatitis C virus NS3 helicase inhibitors | 240 compounds, 20% hits | shares compounds with HCV NS3h FP | inhibition, % at 100 µM | AID 720485 | NS3h binding to Cy5-dT15 DNA, fluorescence polarization;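 active means percent inhibition of 50% or more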
SSB FP counter = counter-screen for HCV NS3 helicase inhibitors: E. coli SSB binding; 240 compounds, 40% hits; E. coli SSB binding Cy5-dT15, fluorescence polarization; AID 720486; inhibition, % at 100 µM; shares compounds with HCV NS3h FP;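 active means inhibition of at least 50%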;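 further: displacers lower Cy5 polarization so higher inhibition means more SSB displaced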
Target sequence (P0AGE0 whole entry, looked up): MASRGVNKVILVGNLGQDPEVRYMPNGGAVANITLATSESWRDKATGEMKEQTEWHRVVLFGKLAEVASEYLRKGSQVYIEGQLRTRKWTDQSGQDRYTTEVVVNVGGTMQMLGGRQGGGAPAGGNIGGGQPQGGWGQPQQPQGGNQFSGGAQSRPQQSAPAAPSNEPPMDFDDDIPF
Cy5 SSB fluor CB = counter-screen for HCV NS3 helicase inhibitors: fluorescence interference. 240 compounds, 8% hits. AID 720487. Cy5-dT15/E. coli SSB fluorescence interference; actives lie on both sides. fluorescence interference ratio at 100 µM. shares compounds with HCV NS3h FP;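 active means fluorescence interference ratio at or above 1.2, signal boosting, or at or below 0.8, signal quenching; inactive means ratio between 0.8 and 1.2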;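 further: ratio of compound well signal to mean negative control signal so 1 means no effect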
Cy5 interf conf = confirmation counter-screen for HCV NS3 helicase inhibitors: fluorescence interference. shares compounds with HCV NS3h FP. 240 compounds, 44% hits. Cy5-dT15 DNA/NS3h fluorescence interference counterscreen. fluorescence interference ratio at 100 µM, hits read low;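 active means fluorescence interference ratio at or below 0.8 quencher or at or above a set limitenhancer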;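 further: ratio of compound fluorescence to mean of negative controls so 1 means no interference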
* hit, by the source's call; . = no result given. A selection: hits, their analogues and other compounds. The true share with any hit is near 7.6%.

SMILES	HCV NS3h FP	Cy5 interf NS3h	HCV NS3h conf	SSB FP counter	Cy5 SSB fluor CB	Cy5 interf conf
CC(C)CCNC(=O)c1cccc([N+](=O)[O-])c1	16.6	1.04	.	.	.	.
CCc1c(C#N)c(N)nc(SCC(=O)c2cc3ccccc3oc2=O)c1C#N	29.9	1.09	-4.0	2.9	1	0.765*
O=C(/C=C/c1c[nH]c2ccccc12)c1ccc([N+](=O)[O-])cc1	42.6*	0.992	27.7	15.0	0.949	0.987
Cc1cccc(NC(=O)/C(=C/c2ccc(C)o2)NC(=O)c2ccccc2)c1	18.8	0.926	.	.	.	.
CC1=N/C(=C/c2ccc(OCc3ccc(Cl)cc3)cc2)C(=O)O1	8.2	1.03	.	.	.	.
Cc1ccc(C)n1/N=C1/NC(=O)CS1	90.0*	0.966	77.4*	107.3*	0.933	0.97
Cc1ccc(N2C(=O)C=CC2=O)cc1[N+](=O)[O-]	75.0*	0.957	60.5*	9.0	0.938	0.941
Cc1cc(C(=O)O)ccc1-n1c(C)ccc1C	100.6*	1.37*	99.6*	108.5*	0.935	0.982
CCOC(=O)c1[nH]c(=O)[nH]c1CSc1ccccn1	43.8*	1.04	1.3	13.8	0.933	0.901
C=CCOc1ccccc1/C=C1/C(=O)ON=C1c1ccc(Cl)cc1	53.4*	1.02	34.1	19.9	0.934	0.857
O=C(COc1ccc2c(-c3ccccc3)cc(=O)oc2c1)OCc1ccccc1	2.2	1.01	.	.	.	.
O=C(O)CN1C(=O)/C(=C/c2ccc(OC(=O)c3ccccc3I)cc2)SC1=S	61.6*	1.01	30.9	26.0	0.931	0.758*
NC(=O)c1nn2c(c1Cl)NC(c1ccco1)CC2C(F)(F)F (stereo not given)	-8.6	0.933	.	.	.	.
CCCC(C(=O)O)N1C(=O)/C(=C\c2ccc(-c3ccc([N+](=O)[O-])cc3)o2)SC1=S (stereo not given)	84.1*	0.864	7.6	53.9*	0.816	0.705*
O=C1NN(c2ccc(F)c(Cl)c2)C(=O)/C1=C\c1ccc(-c2cccc(C(=O)O)c2)o1	42.8*	0.805*	12.9	27.2	0.92	0.956
O=C(Oc1ccc(-c2nc3ccccc3[nH]2)cc1)c1ccc(Cl)cc1	14.6	0.881	.	.	.	.
C=CCOc1ccc(Cl)cc1C=C1C(=O)NC(=O)NC1=O	27.3	0.95	.	.	.	.
O=C1c2ccc([N+](=O)[O-])cc2C(=O)N1c1nccs1	2.7	1.18	.	.	.	.
Cc1c(C(=O)N2CCN(C)CC2)cccc1[N+](=O)[O-]	0.0	1.11	.	.	.	.
O=C(c1ccccc1O)N1N=C(c2ccc(Br)cc2)CC1(O)C(F)(F)F (stereo not given)	5.0	0.92	.	.	.	.
Cc1ccc2nsnc2c1NC(=O)c1cc2ccccc2o1	-0.7	1.05	.	.	.	.
CCOc1ccc(NC(=O)/C=C/c2ccccc2)cc1	21.4	1.08	.	.	.	.
CCC(c1ccccc1)c1nnc(NC(=O)Nc2cccc(Cl)c2)s1 (stereo not given)	46.7*	1.2*	4.4	9.0	1	0.739*
N/C(=N\OCC(=O)Nc1ccc(F)cc1)c1nonc1N	0.0	1	.	.	.	.
O=C(/C=C/c1ccc(-c2ccc(Cl)cc2)o1)c1ccc([N+](=O)[O-])cc1	9.7	1.01	.	.	.	.
SMILES	HCV NS3h FP	Cy5 interf NS3h	HCV NS3h conf	SSB FP counter	Cy5 SSB fluor CB	Cy5 interf conf
Cc1ccc(C(=O)O)cc1-n1c(C)ccc1C	81.6*	1.37*	89.1*	89.1*	0.995	0.811
COC(=O)c1cc(C(=O)Nc2ccc(C(C)=O)cc2)cc([N+](=O)[O-])c1	28.1	1.01	.	.	.	.
Cc1ccc(C(=O)N/C(=C\c2ccccc2)C(=O)NCc2ccncc2)cc1	7.9	0.914	.	.	.	.
O=C1c2ccccc2C(=O)N1N1C(=O)c2cccc([N+](=O)[O-])c2C1=O	1.9	1.04	.	.	.	.
COC(=O)c1cc(C(=O)Nc2ccc(C(N)=O)cc2)cc([N+](=O)[O-])c1	12.7	0.894	.	.	.	.
CCOC(=O)C1=C(C)NC(C)=C(C(=O)OC)C1c1ccco1 (stereo not given)	-2.6	0.91	.	.	.	.
CC(=O)c1ccc(NC(=S)NC(NC(=O)c2ccc(Cl)cc2Cl)C(Cl)(Cl)Cl)cc1 (stereo not given)	0.4	1.01	.	.	.	.
Cc1ccc([N+](=O)[O-])cc1N1C(=O)C2C3C=CC(CC3)C2C1=O (stereo not given)	17.9	0.875	.	.	.	.
CCOc1ccc(NC(=O)CSc2nc3ccccc3[nH]2)cc1	1.7	0.921	.	.	.	.
CC1(C)OC2OC(C(=O)Nc3ccccc3)C3OC(C)(C)OC3C2O1 (stereo not given)	-4.1	1.11	.	.	.	.
Cc1cc([N+](=O)[O-])ccc1-c1ccc(/C=C2/C(=O)NC(=S)N(c3ccc(Cl)cc3)C2=O)o1	5.7	1.15	.	.	.	.
COc1cc(/C=C2/SC(=NS(=O)(=O)c3ccccc3)NC2=O)c([N+](=O)[O-])cc1OC	16.4	0.958	.	.	.	.
O=C1NC(=O)N(c2cccc(F)c2)C(=O)/C1=C/c1ccc(OCc2cccc(C(=O)O)c2)cc1	41.2*	1.05	12.9	39.3	0.954	0.746*
O=C1N=c2ccc(Br)cc2=C1c1sc(=S)n(C(Cc2ccccc2)C(=O)O)c1O (stereo not given)	76.3*	0.763*	30.9	66.0*	0.748*	0.838
Cn1nnnc1SCC(=O)c1ccc(Br)cc1	-4.5	0.842	.	.	.	.
COc1cc(C=C2C(=O)NC(=O)NC2=O)cc(Br)c1OCc1ccc([N+](=O)[O-])cc1	73.4*	0.729*	19.3	44.2	0.855	0.581*
O=C(Cc1ccccc1)Nc1ccc(Cc2ccncc2)cc1	6.0	0.991	.	.	.	.
Cc1nc(NC(=O)c2ccccc2)sc1-c1csc(Nc2cccc(C(=O)O)c2)n1	37.4	0.798*	-0.8	22.3	0.929	0.728*
COc1ccccc1N1C(=O)NC(=O)/C(=C\c2ccc(Br)cc2)C1=O	18.9	0.924	.	.	.	.
Cc1cc(C)c(N2C(=O)NC(=O)/C(=C/c3ccc([N+](=O)[O-])o3)C2=O)c(C)c1	52.4*	0.918	20.3	93.9*	0.938	0.753*
O=C(Nc1ccccc1O)c1ccc2c(c1)C(=O)N(c1cccc(C(=O)c3ccccc3)c1)C2=O	0.0	1.02	.	.	.	.
O=C(O)CN1C(=O)/C(=C\c2ccc(OC(=O)c3ccc(Cl)cc3Cl)cc2)SC1=S	6.3	1.03	.	.	.	.
O=C1NN(c2ccc(Cl)cc2)C(=O)/C1=C\c1ccc(-c2cccc(C(=O)O)c2)o1	55.1*	0.931	31.9	61.2*	0.849	0.729*
C=CCOc1ccc(C=C2C(=O)NC(=O)NC2=O)cc1OC	38.4	1.04	.	.	.	.
COc1cccc(/C=C2/C(=O)ON=C2c2ccccc2)c1OC	2.7	0.825	.	.	.	.
SMILES	HCV NS3h FP	Cy5 interf NS3h	HCV NS3h conf	SSB FP counter	Cy5 SSB fluor CB	Cy5 interf conf
CCOc1cc(/C=C(\C#N)c2nc3ccccc3s2)ccc1O	4.3	0.908	.	.	.	.
O=C(/C=C1/Nc2ccccc2NC1=O)Nc1cccc(C(F)(F)F)c1	5.2	0.928	.	.	.	.
C=CCc1cccc2cc(C(=O)Nc3cccc4c3C(=O)c3ccccc3C4=O)c(=O)oc12	58.4*	0.942	-0.8	-3.2	1	1
CCOc1ccc(C(=O)Nc2ccc3oc(-c4ccccc4Br)nc3c2)cc1	4.2	0.924	.	.	.	.
O=C(Oc1ccc(Cl)cc1)c1ccccc1	53.9*	1.17	49.9*	60.0*	1.19	1.2*
CCOc1ccc2oc(C)c(C(=O)O)c2c1	8.8	0.945	.	.	.	.
COc1ccc(/C=N\n2c(C)nnc2C)cc1Br	8.0	0.986	.	.	.	.
O=C(CCN1C(=O)/C(=C/c2ccc(F)cc2)SC1=S)Nc1ncc(Cc2ccc(Cl)cc2)s1	45.6*	0.942	4.4	10.2	0.96	0.996
CC(NC(=O)CN(c1cccc(Cl)c1)S(C)(=O)=O)c1ccccc1 (stereo not given)	2.2	1.02	.	.	.	.

High-throughput results deposited in PubChem by Milwaukee Institute for Drug Discovery.
